Rows were chosen to be rich in hits. Some 11% of all compounds tested hit in one or more screens of this group.
HEK cytotox: Cytotoxic Profiling in HEK 293 Cell Line of Diverse Libraries Using Quantitative High-Throughput Screening. HEK 293 viability, ATP luminescence (CellTiter-Glo), 48-72 h. Potency, µM (highest dose often 115 µM), for inactives: at the highest dose activity change, negative = cytotoxicity, hits mostly inhibitors. 94,000 compounds, 6.6% hits; note: nearly all actives have a fitted effect of over 60% in size
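HEK 293 cells at 250 cells/well were exposed to compounds by pintool transfer for 48 or 72 hr at 37 degree Celsius, 5% CO2. Viability was read as ATP-coupled luminescence with CellTiter-Glo after 10 min at room temperature.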
hNpr1 antagonist: Natriuretic polypeptide receptor (hNpr1) antagonism - Primary qHTS | Atrial natriuretic peptide receptor 1 (Homo sapiens), P16066 | HEK293 hNpr1 GloSensor cGMP, ANP-stimulated luminescence | Potency, µM (titrated, usually from 46.3 µM), inactives show at the top dose activity change, negative = inhibition, most hits filed as inhibitors | 76,000 compounds, 1.6% hits; calls by dose curve; note: nearly all actives have a fitted effect of over 60% in size
Target sequence (P16066 whole entry, looked up): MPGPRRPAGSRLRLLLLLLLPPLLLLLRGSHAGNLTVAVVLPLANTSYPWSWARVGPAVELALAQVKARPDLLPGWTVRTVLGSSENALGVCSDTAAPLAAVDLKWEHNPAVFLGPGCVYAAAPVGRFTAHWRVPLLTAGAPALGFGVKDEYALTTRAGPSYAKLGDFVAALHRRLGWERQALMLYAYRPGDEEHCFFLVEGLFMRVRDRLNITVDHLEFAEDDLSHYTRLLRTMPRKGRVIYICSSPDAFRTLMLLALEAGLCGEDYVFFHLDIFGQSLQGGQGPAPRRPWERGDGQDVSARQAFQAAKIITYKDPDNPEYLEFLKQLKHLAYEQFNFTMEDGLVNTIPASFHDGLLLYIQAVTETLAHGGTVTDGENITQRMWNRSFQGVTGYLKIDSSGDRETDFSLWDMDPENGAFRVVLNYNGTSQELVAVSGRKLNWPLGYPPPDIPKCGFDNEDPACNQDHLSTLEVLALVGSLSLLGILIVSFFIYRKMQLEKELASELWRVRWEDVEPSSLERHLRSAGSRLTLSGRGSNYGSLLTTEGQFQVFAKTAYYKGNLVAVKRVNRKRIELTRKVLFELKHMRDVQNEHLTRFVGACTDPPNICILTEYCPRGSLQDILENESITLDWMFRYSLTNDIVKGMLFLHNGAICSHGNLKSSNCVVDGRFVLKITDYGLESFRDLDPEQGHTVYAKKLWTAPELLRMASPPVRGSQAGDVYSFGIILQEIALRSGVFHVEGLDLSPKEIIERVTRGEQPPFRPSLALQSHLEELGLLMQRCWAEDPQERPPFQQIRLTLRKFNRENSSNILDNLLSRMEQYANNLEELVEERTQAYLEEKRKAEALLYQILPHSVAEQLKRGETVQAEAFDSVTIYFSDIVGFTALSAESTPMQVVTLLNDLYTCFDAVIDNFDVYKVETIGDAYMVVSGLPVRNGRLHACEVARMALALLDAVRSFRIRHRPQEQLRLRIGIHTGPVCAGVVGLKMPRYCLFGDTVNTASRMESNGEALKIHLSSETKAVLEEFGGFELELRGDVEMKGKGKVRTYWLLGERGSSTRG
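Compound pre-incubated 30 min at room temperature on GloSensor-loaded HEK293 cells stably carrying hNpr1 and the pGS-40F cGMP biosensor. Stimulation uses hNppA at 0.1 nM final; luminescence is taken at baseline and 20 min post-agonist.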
FLuc inh: Firefly luciferase inhibition profiling of diverse chemical library using quantitative high-throughput screening | AID 1347043, 2019 | 76,000 compounds, 2.5% hits | Potency, µM (top dose mostly 115 µM), usual class: inhibitors | purified P. pyralis luciferase, luminescence, biochemical; note: nearly all actives have a fitted effect of over 65% in size
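Luminescence read by CCD imaging after purified firefly luciferase (10nM final) was added to substrate buffer holding 10uM D-luciferin and 10uM ATP, pH 7.5, pre-dosed with compound.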
3T3 cytotox: Cytotoxic Profiling in NIH 3T3 Cell Line of Diverse Libraries Using Quantitative High-Throughput Screening. NIH 3T3 viability, CellTiter-Glo ATP luminescence, 48-72 h. Potency, µM (top dose mostly 96.7 µM), without a hit: at the highest dose activity change, negative = cytotoxicity, most hits filed as inhibitors. 94,000 compounds, 4.3% hits; note: nearly all actives have a fitted effect of over 55% in size
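Cytotoxicity is measured as loss of cellular ATP: NIH 3T3 cells (400/well) are exposed to compound for 48 or 72 hr at 37 °C, then CellTiter-Glo luminescence is imaged after 10 min at room temperature.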
An asterisk follows results filed as active; i = inactive; ? = inconclusive; · = no result given; [ ] = remark or other dose. Unless noted, calls come from the whole dose curve; as a rule, active = well fitted curve in the direction sought with a large enough effect; inconclusive = small, poorly fitted or top-dose-only effect, or another doubt; inactive = no such curve, though single readings can be large; an effect the other way counts as inactive or inconclusive. % is set by controls: 0 for no effect and ±100 for the full control effect; potency is the fitted concentration of half-maximal effect.

SMILES	HEK cytotox	hNpr1 antagonist	FLuc inh	3T3 cytotox
COCc1nc(-c2ccc(OC3CN(C(=O)c4cc(C)n(C)n4)C3)cc2)no1	?	-23%	i	-24%
COc1cccc(CN2CCc3c(cc(C(=O)Nc4ccccc4)n3C)C2)c1	45µM*	-26%	16µM*	?
O=C(NC1CCCCCCC1)C1CCN(C(=O)c2ncn3c2COC(c2ccc(F)cc2)C3)CC1 (stereo not drawn)	-3%	-13%	?	1%
Cc1ccc(-c2cc(N3CCC(CNC(=O)c4n[nH]c5c4CCCC5)CC3)n[nH]2)cc1	?	?	?	28µM*
O=C(NCC1CC1)c1csc(N2CCN(c3ccccc3F)CC2)n1	35µM*	-24%	i	13µM*
CC(=O)N1CCC(c2nnc3n2C(C(=O)NCc2ccccc2)CC3)CC1 (stereo not drawn)	-15%	·	·	-12%
Cc1noc(-c2cn(C3CCN(C(=O)c4ccc(Cl)s4)CC3)nn2)n1	-1%	-10%	i	-11%
CC(C)CC(=O)N1CCCC(c2noc(COc3ccccc3F)n2)C1 (stereo not drawn)	?	-21%	i	?
O=C1CCCN1Cc1noc(-c2ccccc2)n1	16%	0%	i	1%
CN1CCC(O)(C(=O)N2C[C@@H](C(=O)O)[C@H](c3ccc4c(c3)OCO4)C2)CC1	-28%	10%	i	-5%
Cc1cc(C)nc(N2CC3(COCC(=O)N(Cc4cccc(OC(F)(F)F)c4)C3)C2)n1	?	8%[70.6 µM]	i	-7%[138 µM]
O=C(NCCCc1ccccc1)c1cc(-c2ccccc2)c2nncn2n1	45µM*	·	·	?
O=C(c1ccccc1)N1CCC2(CC1)C(=NC1CCCCC1)NC(=O)N2c1cc(F)cc(F)c1	-9%	·	·	32µM*
COc1cccc(-c2ccc(CN3CCCC(NC(C)=O)C3)cc2)c1 (stereo not drawn)	?	·	·	-41%
COC(=O)N(C)Cc1cccc(N2CCN([S+](=O)([O-])c3c(Cl)cccc3Cl)CC2)c1F	14µM*	·	·	?
O=C(COc1ccc(NC(=O)C2CC2)cn1)NCc1ccccc1	-1%	0%	i	-6%
COCCCn1c(C)cnc1CC1CCN(S(=O)(=O)c2cccc(F)c2)CC1	-12%	-3%	i	-11%
O=C1Nc2ccccc2CC12CCN(Cc1ccc(OC(F)(F)F)cc1)C2 (stereo not drawn)	28µM*	?	i	?
Fc1ccccc1CN1CCNc2cc(Nc3ccccc3)ncc2C1	112µM*	-3%[70.6 µM]	20µM*	50µM*
CN(Cc1nc(-c2ccccn2)no1)C(=O)C1CC2(CCNCC2)CN1 (stereo not drawn)	-3%	3%	i	i
O=C(N[C@@H]1CCOC[C@H]1OCCO)C1CCN(Cc2ccco2)CC1	0%	-1%	i	-1%
O=c1ncn(CC2CC2)c2ccc(-c3ccoc3)nc12	i	3%[70.6 µM]	i	?
O=c1cc(-c2cccnc2)oc2c(NCC3CCOCC3)nccc12	-14%[172 µM]	-1%[70.6 µM]	i	?
Cc1ccc(C2=NC3(CCN(C(=O)c4ccoc4)CC3)ON2)cc1	-2%	-18%	32µM*	-5%
CCCN(C)c1nccnc1OC1CCN(C(=O)C2CCOCC2)C1 (stereo not drawn)	-13%	4%	40µM*	-8%
SMILES	HEK cytotox	hNpr1 antagonist	FLuc inh	3T3 cytotox
COCC(=O)N1CC(N2C(=O)c3c(c(C)nn3-c3ccccc3)C2C2CC2)C1 (stereo not drawn)	-14%[172 µM]	·	·	112µM*
COc1ccc(-c2nc(C)nc3c2CN(C(C)=O)CC3)cc1	-16%[172 µM]	-13%[70.6 µM]	i	-23%[138 µM]
COc1ccc(CN2Cc3[nH]nc(-c4cccc(O)c4)c3CC2=O)cc1	?	-12%[70.6 µM]	i	10µM*
CC(C)c1ccc(N2CC(C(=O)N(C)CCc3cnn(C)c3)CC2=O)cc1 (stereo not drawn)	-21%	2%	i	-22%
c1ccc(Nc2cc3c(cn2)NCCN(Cc2ccc4[nH]ccc4c2)C3)cc1	56µM*	-15%[70.6 µM]	i	?
COc1ccc(NC(=O)N2CCOC(c3ccc(Cl)cc3)C2)c(C)c1 (stereo not drawn)	?	-16%	i	-28%
CCNC(=O)N[C@@H]1C=C[C@@H](c2c(C)nn(-c3ccccc3[N+](=O)[O-])c2C)C1	?	-27%[70.6 µM]	?	-26%[174 µM]
CC1CCN([C@@H]2[C@H](O)[C@H](CO)O[C@@H]2CNC(=O)N2CCOCC2)CC1	-11%[172 µM]	-4%[70.6 µM]	i	-13%[138 µM]
O=C(c1ccc(-c2ccc(N3CCCCCC3)nc2)cc1)N1CCCC1	28µM*	?	?	32µM*
O=c1cc(-c2cccnc2)oc2c(-c3ccccc3Oc3ccccc3)nccc12	100µM*	3%[70.6 µM]	i	?
CN(C)c1cccc(C(=O)NC2CCN(c3cnn(C)c(=O)c3)CC2)c1	i	3%	25µM*	-6%
Cc1cccc(CN2CCNc3cnc(OCc4cccnc4)cc3C2)c1	100µM*	?	i	?
Cc1noc2c(-c3cccc(O)c3)cc(-c3cccs3)nc12	71µM*	-5%[70.6 µM]	i	40µM*
N#Cc1ccc(C(=O)NC2CCN(c3cc(-c4ccc(Cl)cc4)[nH]n3)C2)cc1 (stereo not drawn)	45µM*	?	i	?
O=C(NC1CCCN(c2cc(-c3ccc(F)cc3)[nH]n2)C1)c1cc(F)ccc1F (stereo not drawn)	45µM*	-21%	i	?
O=C1NCCCCCCN(Cc2ccncc2)[C@@H]2CN(C(=O)c3ccncc3)CC[C@@H]12	-7%	4%	i	-14%
CCCc1ncncc1C(=O)N1CCCC(CCc2ccc(F)cc2)C1 (stereo not drawn)	?	1%	i	?
CC(C)OC(C)C(=O)N1CCc2onc(-c3ccc(C(F)(F)F)cc3)c2C1 (stereo not drawn)	28µM*	-28%	i	?
CCC(C)C(=O)Nc1c(C(=O)OC)n(CC2CCCO2)c2ncc(NC(C)CCO)cc12 (stereo not drawn)	3%	3%	i	-2%
COc1ccc(-c2cnc3n[nH]c(-c4ccc(OC)c(F)c4)c3n2)cn1	?	1%[70.6 µM]	i	?
